Inconclusive results are not listed. Active and inactive are the calls of the source. Unless noted, the call rests on the fitted dose curve; in most records, active means well fitted curve in the direction sought with a large enough effect; inconclusive means small, poorly fitted or top-dose-only effect, or another doubt; inactive means no such curve, though single readings can be large; an effect the other way counts as inactive or inconclusive.
Columns and labels:
[1] = molecular target: Alpha-galactosidase A (Homo sapiens) (UniProt P06280); experiment: Counterscreen for Glucocerebrosidase Inhibitors: qHTS Assay for Human alpha-Galactosidase at pH 4.5 (AID 992); conditions: purified enzyme, fluorogenic substrate; series mostly up to 76.9 µM; further: 0% is about no effect
Alpha-galactosidase A (Homo sapiens), sequence (P06280 whole entry, looked up): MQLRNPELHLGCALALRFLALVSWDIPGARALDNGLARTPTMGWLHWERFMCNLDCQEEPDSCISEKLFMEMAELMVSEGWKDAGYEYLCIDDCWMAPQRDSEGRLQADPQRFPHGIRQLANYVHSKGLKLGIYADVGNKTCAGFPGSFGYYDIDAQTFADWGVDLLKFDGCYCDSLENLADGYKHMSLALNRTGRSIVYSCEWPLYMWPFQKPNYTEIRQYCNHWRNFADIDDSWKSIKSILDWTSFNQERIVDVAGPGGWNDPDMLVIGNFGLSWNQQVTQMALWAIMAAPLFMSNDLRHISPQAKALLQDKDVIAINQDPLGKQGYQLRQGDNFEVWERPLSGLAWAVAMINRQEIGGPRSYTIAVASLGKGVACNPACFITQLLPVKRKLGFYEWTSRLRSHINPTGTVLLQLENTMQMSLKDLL
Summary of the method: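 Each compound is preincubated briefly with 2 nM enzyme before substrate addition (80 uM); plates then sit 20 min at ambient temperature, are quenched with 1M NaOH/1M glycine, and read fluorometrically.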

[2] = molecular target: alpha-glucosidase (Oryza sativa, rice) (UniProt Q653V4); experiment: Counterscreen for Glucocerebrosidase Inhibitors: qHTS Assay for Rice alpha-Glucosidase at pH 5.0 (AID 997); conditions: rice alpha-glucosidase enzyme activity; series mostly up to 76.9 µM;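 further: 0% = full activity with enzyme and -100% = basal without enzyme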
Summary of the method: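 Endpoint fluorogenic assay at pH 5.0: compounds (0.7 nM to 77 uM) titrated against 4 nM rice enzyme and 400 uM 4-MU-alpha-glucoside for 20 min at room temperature; NaOH/glycine stop, read ex 365/em 440 nm, Hill-fitted AC50.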

[3] = molecular target: ATP-dependent 6-phosphofructokinase (Trypanosoma brucei brucei) (UniProt O15648); experiment: qHTS Assay to Find Inhibitors of T. brucei phosphofructokinase: hit validation (AID 492961);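 further: luminescence reports ADP formed as PFK phosphorylates fructose-6-phosphate with ATP; on the % scale 0 is the no-effect control and ±100 the full control effect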; conditions: T. brucei PFK, ADP-Glo luminescence; series mostly up to 51.4 µM
Summary of the method: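 PFK 1.25 nM, F6P 0.5 mM, ATP 0.1 mM, MgCl2 5 mM, 0.1 M TEA pH 8.0, Tween20 0.01%, BSA 0.1%; 45 min RT. ADP-Glo two-step detection, luminescence. qHTS titration; curve fitting with curve-class categorization.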

[4] = molecular target: Ubiquitin carboxyl-terminal hydrolase 1 (Homo sapiens) (UniProt O94782); experiment: Inhibitors of USP1/UAF1: Pilot qHTS (AID 504865); conditions: purified USP1/UAF1, Ub-rhodamine cleavage fluorescence; series mostly up to 114 µM;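 further: rhodamine fluorescence freed from ubiquitin-rhodamine substrate followed over time; top concentration of the series differs between compounds; on the % scale 0 is the no-effect control and ±100 the full control effect; nearly all actives have a fitted effect of over 35% in size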
Ubiquitin carboxyl-terminal hydrolase 1 (Homo sapiens), sequence (O94782 whole entry, looked up): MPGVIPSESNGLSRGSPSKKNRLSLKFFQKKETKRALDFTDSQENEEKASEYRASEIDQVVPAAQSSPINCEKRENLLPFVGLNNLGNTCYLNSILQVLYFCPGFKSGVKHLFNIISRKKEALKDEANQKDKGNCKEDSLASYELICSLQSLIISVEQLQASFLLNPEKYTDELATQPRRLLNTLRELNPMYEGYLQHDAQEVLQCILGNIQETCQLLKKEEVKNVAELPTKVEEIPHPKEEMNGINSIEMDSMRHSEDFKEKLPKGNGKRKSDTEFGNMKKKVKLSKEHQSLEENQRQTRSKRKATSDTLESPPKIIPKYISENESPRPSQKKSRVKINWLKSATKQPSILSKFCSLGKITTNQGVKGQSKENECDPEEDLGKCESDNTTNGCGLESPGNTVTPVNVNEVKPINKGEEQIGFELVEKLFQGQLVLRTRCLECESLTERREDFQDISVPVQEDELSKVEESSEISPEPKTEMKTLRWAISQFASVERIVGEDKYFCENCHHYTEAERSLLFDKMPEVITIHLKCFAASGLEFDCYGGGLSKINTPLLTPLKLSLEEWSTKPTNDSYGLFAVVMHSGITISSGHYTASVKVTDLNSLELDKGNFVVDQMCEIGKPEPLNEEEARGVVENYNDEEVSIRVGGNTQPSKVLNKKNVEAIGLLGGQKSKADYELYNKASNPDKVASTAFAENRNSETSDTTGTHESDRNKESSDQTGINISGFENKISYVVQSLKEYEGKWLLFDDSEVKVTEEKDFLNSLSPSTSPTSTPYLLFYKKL
Summary of the method: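 Kinetic fluorescence assay: 1nM USP1/UAF1, 15 min compound preincubation, then 150nM Ub-Rho; 480/540 nm.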

[5] = Cell Viability - LYMP1-002 - Assay at 24 hr (AID 993); conditions: LYMP1-002 lymphoblastoid cells viability; series mostly up to 92.2 µM; further: on the % scale 0 is the no-effect control and ±100 the full control effect
Summary of the method: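 CellTiter-Glo luminescence (intracellular ATP) after 24 h compound exposure, 37 C, in LYMP1-002 human lymphoblastoid cells; decreased ATP taken as cytotoxicity. AC50 from standard Hill fit of concentration-response curves.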

[6] = Cell Viability - LYMP1-002 - Assay at 40 hr (AID 994); conditions: LYMP1-002 lymphoblastoid cell viability; series mostly up to 92.2 µM;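 further: 0% = DMSO only and full inhibition = 92 µM tetraoctylammonium bromide; nearly all actives have a fitted effect of over 60% in size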
Summary of the method: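 qHTS cytotoxicity; 2500 cells/well, 5 hr 37 C settle, compound 40 hr 37 C. CellTiter-Glo, 30 min RT, luminescence (ATP). Concentration-response, Hill fit → AC50. Pos. ctrl tetraoctylammonium bromide.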

[7] = qHTS Assay for Identification of Small Molecule Inducers of Hypoxia Response (AID 2120; active means well fitted curve in the direction sought with a large enough effect in the signal ratio, with a control signal flat, not every such curve was filed as active; the % refers to the signal ratio; further: 0% is about no effect); conditions: hypoxia response reporter cells, beta-lactamase ratio readout; series mostly up to 104 µM
Summary of the method: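 Read-out: CCF4 FRET emission ratio 460nm/530nm (excitation 405nm), converted to %Activity, with AC50 fitted across a compound titration. ME-180 cells carried an HRE-driven beta-lactamase reporter; compound exposure 17 h, 37 degrees C.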

[8] = molecular target: Bile acid receptor (Homo sapiens) (UniProt Q96RI1); experiment: qHTS assay for small molecule antagonists of farnesoid X receptor signaling (AID 588526; calls by dose curve; further: on the % scale 0 is the no-effect control and ±100 the full control effect); conditions: HEK293T FXR-UAS-bla, beta-lactamase ratio, antagonist mode; series mostly up to 76.7 µM
Summary of the method: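 Concentration-response titrations were fitted to the Hill equation for half-maximal inhibition and maximal response, with data normalised to 50 uM chenodeoxycholic acid and DMSO control wells. Cells: FXR-UAS-bla HEK293T, dialyzed FBS.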

[9] = molecular target: Glucocorticoid receptor (Homo sapiens) (UniProt P04150); experiment: qHTS assay for small molecule agonists of glucocorticoid receptor signaling (AID 588532; active means well fitted curve in the direction sought with a large enough effect in the signal ratio, with a control signal flat; the % refers to the signal ratio;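 further: 100% = dexamethasone at 0.1 µM and 0% = DMSO only wells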); conditions: HeLa MMTV-bla, beta-lactamase ratio, agonist, 18 h; stronger effect = higher value; percent of dexamethasone control, DMSO zero
Glucocorticoid receptor (Homo sapiens), sequence (P04150 whole entry, looked up): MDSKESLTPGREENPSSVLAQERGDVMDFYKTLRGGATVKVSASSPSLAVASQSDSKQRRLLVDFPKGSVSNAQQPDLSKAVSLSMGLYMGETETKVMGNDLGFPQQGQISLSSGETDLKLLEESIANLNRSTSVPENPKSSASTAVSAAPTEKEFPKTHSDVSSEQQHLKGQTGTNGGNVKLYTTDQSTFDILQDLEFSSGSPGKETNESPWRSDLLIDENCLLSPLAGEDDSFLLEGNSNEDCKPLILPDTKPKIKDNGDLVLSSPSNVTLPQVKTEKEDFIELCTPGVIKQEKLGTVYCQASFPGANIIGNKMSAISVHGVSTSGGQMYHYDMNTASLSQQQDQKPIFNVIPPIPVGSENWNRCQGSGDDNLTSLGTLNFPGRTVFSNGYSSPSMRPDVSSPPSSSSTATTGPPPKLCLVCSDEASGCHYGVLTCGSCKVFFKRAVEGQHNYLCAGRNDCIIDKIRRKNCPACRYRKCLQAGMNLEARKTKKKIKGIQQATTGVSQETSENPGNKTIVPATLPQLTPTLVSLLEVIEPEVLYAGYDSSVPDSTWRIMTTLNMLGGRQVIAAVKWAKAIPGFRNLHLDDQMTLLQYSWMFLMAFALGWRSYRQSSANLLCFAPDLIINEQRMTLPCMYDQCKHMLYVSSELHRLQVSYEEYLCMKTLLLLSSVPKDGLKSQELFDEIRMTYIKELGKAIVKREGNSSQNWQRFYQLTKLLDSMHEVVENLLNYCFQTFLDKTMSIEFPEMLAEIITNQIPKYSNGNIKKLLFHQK
Summary of the method: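 MMTV-bla HeLa, beta-lactamase reporter; medium with 1% charcoal/dextran-stripped FBS; cpds up to 92 uM, 18 h, 37 C; CCF4 readout 460/530 nm; Hill fit → EC50, efficacy vs 0.1 uM dexamethasone = 100%.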

[10] = molecular target: Glucocorticoid receptor (Homo sapiens) (UniProt P04150); experiment: qHTS assay for small molecule antagonists of glucocorticoid receptor signaling (AID 588533; active means well fitted inhibition curve with a large enough effect in the signal ratio, with a control signal flat, not every such curve was filed as active; the % refers to the signal ratio;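 further: cells stimulated with 2 nM dexamethasone as agonist; on the % scale 0 is the no-effect control and ±100 the full control effect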); conditions: HeLa MMTV-bla, GRE beta-lactamase ratio, antagonist mode, 18 h; series mostly up to 76.8 µM
Summary of the method: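 Antagonist-mode qHTS: compound titrations added to GRE-bla HeLa cells, then dexamethasone 2 nM final; 18 h, 37 C. CCF4 FRET fluorescence normalized to dexamethasone and DMSO; IC50 from Hill fit.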

[11] = qHTS assay for small molecule antagonists of peroxisome proliferator-activated receptor delta signaling (AID 588535; active means well fitted inhibition curve with a large enough effect in the signal ratio, with a control signal flat, not every such curve was filed as active; the % refers to the signal ratio;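 on max response: cells co-treated with a PPAR-delta agonist as stimulator during compound exposure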); conditions: HEK293T PPARd-UAS-bla, beta-lactamase FRET ratio, 18 h; 460 nm channel
Summary of the method: (§1)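 Compounds tested in titration on PPAR-delta-UAS-bla HEK293T cells grown in charcoal/dextran-stripped serum (2%); beta-lactamase activity read via CCF4 emission at 460 and 530 nm.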

[12] = molecular target: Peroxisome proliferator-activated receptor delta (Homo sapiens) (UniProt Q03181); experiment: as above; conditions: HEK293T PPARd-UAS-bla, beta-lactamase FRET ratio, 18 h; series mostly up to 76.7 µM
Peroxisome proliferator-activated receptor delta (Homo sapiens), sequence (Q03181 whole entry, looked up): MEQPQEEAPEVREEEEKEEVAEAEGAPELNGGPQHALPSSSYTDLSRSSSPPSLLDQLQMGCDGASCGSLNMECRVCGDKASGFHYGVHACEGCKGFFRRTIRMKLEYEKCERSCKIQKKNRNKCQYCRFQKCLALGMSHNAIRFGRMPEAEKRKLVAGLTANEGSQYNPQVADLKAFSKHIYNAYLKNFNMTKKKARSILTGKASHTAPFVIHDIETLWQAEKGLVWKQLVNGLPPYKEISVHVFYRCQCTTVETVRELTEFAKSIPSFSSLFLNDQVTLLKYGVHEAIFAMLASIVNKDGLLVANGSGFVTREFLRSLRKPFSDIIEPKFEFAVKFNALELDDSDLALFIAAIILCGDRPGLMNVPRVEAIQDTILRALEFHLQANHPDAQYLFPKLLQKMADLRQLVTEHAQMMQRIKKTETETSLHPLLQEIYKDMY
Summary of the method: as §1

[13] = molecular target: Peroxisome proliferator-activated receptor gamma (Homo sapiens) (UniProt P37231); experiment: qHTS assay for small molecule agonists of peroxisome proliferator-activated receptor gamma signaling (AID 588536; active means well fitted curve in the direction sought with a large enough effect in the signal ratio, with a control signal flat, not every such curve was filed as active; the % refers to the signal ratio;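 further: 0% = DMSO basal wells and 100% = rosiglitazone at 2 µM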); conditions: HEK293 PPARg-UAS-bla, beta-lactamase ratio, 16 h, percent of rosiglitazone response, DMSO as zero; series mostly up to 76.7 µM
Peroxisome proliferator-activated receptor gamma (Homo sapiens), sequence (P37231 whole entry, looked up): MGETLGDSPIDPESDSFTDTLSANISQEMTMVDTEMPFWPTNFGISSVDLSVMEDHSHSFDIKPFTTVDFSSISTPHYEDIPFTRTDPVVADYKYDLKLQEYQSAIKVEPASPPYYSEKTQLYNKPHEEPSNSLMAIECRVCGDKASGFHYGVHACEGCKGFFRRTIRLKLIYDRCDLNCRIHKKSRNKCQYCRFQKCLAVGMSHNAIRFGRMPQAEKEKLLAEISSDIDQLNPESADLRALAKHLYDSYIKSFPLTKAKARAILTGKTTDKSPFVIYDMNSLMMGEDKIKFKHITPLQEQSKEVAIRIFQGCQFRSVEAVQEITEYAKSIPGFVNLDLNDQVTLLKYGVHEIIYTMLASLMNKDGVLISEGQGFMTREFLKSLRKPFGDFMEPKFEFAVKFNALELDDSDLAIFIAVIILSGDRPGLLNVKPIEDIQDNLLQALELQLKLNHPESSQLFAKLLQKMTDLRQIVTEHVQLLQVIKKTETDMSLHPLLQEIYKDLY
Summary of the method: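 Using GeneBLAzer HEK293 cells, response was quantified by CCF4 fluorescence and normalized between basal DMSO (0%) and rosiglitazone 2 uM (100%); curves yielded half-maximal stimulation concentration and efficacy.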

[14] = molecular target: Peroxisome proliferator-activated receptor gamma (Homo sapiens) (UniProt P37231); experiment: qHTS assay for small molecule antagonists of peroxisome proliferator-activated receptor gamma signaling (AID 588537; active means well fitted inhibition curve with a large enough effect in the signal ratio, with a control signal flat, not every such curve was filed as active; the % refers to the signal ratio;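 further: reporter cells co-stimulated with 50 nM rosiglitazone agonist during compound treatment; % of control where 0% means no effect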); conditions: HEK293 PPARg-UAS-bla, beta-lactamase ratio, antagonist mode; series mostly up to 76.8 µM
Summary of the method: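 HEK293 cells, PPAR-gamma-UAS-bla, 3000/well. Pre-incubation 6-6.5 h, 37 C. Compound titration with rosiglitazone 50 nM final, 16 h. CCF4 dye, 2 h RT, dual-emission fluorescence.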

[15] = molecular target: Vitamin D3 receptor (Homo sapiens) (UniProt P11473); experiment: qHTS assay for small molecule antagonists of vitamin D receptor signaling (AID 588541; calls by dose curve); conditions: HEK293T VDR-UAS-bla, beta-lactamase ratio, antagonist mode; series mostly up to 76.7 µM
Vitamin D3 receptor (Homo sapiens), sequence (P11473 whole entry, looked up): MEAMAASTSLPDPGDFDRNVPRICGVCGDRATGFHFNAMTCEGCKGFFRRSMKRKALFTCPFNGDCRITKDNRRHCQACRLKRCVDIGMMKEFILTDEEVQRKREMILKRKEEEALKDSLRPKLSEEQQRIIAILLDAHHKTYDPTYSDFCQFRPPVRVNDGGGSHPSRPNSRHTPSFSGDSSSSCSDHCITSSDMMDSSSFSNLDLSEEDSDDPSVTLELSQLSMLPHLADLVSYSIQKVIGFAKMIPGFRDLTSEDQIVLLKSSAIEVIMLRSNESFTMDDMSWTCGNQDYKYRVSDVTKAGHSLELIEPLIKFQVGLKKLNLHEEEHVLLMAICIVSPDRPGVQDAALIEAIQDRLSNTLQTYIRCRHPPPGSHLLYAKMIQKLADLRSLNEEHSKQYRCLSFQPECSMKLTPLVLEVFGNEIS
Summary of the method: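 VDR-UAS-bla HEK293T cells (2000/well, 2% charcoal-stripped FBS) were treated with titrated compounds plus 1-alpha,25-dihydroxyvitamin D3 (50 nM or 3 nM final) for 16 h at 37 C. CCF4 beta-lactamase fluorescence was read; Hill fits gave IC50.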

[16] = molecular target: Estrogen receptor (Homo sapiens) (UniProt P03372); experiment: qHTS assay for small molecule antagonists of estrogen receptor alpha signaling (AID 588513; active means well fitted curve in the direction sought with a large enough effect in the signal ratio, with a control signal flat, not every such curve was filed as active; the % refers to the signal ratio; further: on the % scale 0 is the no-effect control and ±100 the full control effect); conditions: ER-alpha-UAS-bla HEK293, beta-lactamase ratio, antagonist mode; series mostly up to 76.9 µM
Estrogen receptor (Homo sapiens), sequence (P03372 whole entry, looked up): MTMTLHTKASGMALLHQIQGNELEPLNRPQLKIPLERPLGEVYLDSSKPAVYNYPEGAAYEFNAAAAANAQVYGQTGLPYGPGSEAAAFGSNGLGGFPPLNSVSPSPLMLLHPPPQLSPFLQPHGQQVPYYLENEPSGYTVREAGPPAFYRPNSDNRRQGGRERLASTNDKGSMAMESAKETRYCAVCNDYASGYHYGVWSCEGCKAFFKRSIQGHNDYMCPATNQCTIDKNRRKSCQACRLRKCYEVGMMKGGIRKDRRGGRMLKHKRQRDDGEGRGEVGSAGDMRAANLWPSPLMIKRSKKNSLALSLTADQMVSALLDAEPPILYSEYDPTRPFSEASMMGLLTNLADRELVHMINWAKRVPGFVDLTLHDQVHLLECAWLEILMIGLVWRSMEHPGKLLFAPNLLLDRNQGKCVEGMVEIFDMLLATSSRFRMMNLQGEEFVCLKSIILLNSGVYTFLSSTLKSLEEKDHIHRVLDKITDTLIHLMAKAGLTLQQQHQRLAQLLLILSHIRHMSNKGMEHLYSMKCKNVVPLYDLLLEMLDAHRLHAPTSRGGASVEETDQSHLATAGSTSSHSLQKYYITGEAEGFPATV
Summary of the method: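 Cells were plated at 5000/well and incubated 4 h at 37 C. Compounds were added as 1:2 dilution series, duplicates. 17-beta-estradiol (0.5nM final) was added for 18 h before CCF4 detection.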

[17] = molecular target: Estrogen receptor (Homo sapiens) (UniProt P03372); experiment: qHTS assay for small molecule agonists of estrogen receptor alpha signaling (AID 588514; calls by dose curve;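 further: 0% = vehicle only and 100% = reference agonist; nearly all actives have a fitted effect of over 70% in size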); conditions: ER-alpha-UAS-bla HEK293, beta-lactamase ratio, 18 h, percent of full estradiol response, vehicle zero; series mostly up to 76.8 µM
Summary of the method: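 Read-out: CCF4 fluorescence from a beta-lactamase reporter in ER-alpha-UAS-bla HEK 293 cells after 18 hrs of compound exposure at 37 C. Normalized to 20 nM 17-beta-estradiol (100%) and DMSO (0%).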

[18] = molecular target: Androgen receptor (Homo sapiens) (UniProt P10275); experiment: qHTS assay for small molecule agonists of androgen receptor signaling (AID 588515; active means well fitted curve in the direction sought with a large enough effect in the signal ratio, with a control signal flat; the % refers to the signal ratio; further: on the % scale 0 is the no-effect control and ±100 the full control effect); conditions: AR-UAS-bla HEK293, beta-lactamase ratio, agonist 16 h; stronger effect = higher value
Androgen receptor (Homo sapiens), sequence (P10275 whole entry, looked up): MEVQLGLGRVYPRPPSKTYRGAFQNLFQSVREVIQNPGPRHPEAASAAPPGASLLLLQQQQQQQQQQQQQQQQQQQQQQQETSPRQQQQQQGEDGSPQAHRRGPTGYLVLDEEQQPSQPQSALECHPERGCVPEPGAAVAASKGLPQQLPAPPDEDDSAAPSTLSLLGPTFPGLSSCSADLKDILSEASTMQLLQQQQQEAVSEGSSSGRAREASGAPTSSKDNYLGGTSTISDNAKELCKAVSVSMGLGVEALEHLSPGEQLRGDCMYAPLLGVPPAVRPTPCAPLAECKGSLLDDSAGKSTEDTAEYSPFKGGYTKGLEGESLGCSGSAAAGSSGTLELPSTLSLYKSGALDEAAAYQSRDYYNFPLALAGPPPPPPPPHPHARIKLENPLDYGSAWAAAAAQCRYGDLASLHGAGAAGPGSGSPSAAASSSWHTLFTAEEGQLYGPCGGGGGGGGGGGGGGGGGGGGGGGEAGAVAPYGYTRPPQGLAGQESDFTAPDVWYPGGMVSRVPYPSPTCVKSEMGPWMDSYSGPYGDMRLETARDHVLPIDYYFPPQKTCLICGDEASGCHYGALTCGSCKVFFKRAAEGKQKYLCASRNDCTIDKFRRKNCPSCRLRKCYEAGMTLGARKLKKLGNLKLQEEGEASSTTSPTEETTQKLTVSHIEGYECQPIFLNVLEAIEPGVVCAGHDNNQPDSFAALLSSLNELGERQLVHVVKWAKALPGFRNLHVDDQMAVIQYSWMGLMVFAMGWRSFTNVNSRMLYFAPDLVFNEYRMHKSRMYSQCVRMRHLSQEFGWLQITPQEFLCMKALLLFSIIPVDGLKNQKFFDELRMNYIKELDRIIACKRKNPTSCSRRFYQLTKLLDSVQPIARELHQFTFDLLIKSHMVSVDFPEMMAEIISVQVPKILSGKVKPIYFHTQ
Summary of the method: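 Stimulation of an AR-responsive β-lactamase reporter in GripTite HEK293 cells was measured after 16 h compound exposure at 37 °C, via CCF4 fluorescence after 2 h RT. EC50 from Hill fits, normalized to R1881 at 30 nM.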

[19] = molecular target: Androgen receptor (Homo sapiens) (UniProt P10275); experiment: qHTS assay for small molecule antagonists of androgen receptor signaling (AID 588516; active means well fitted curve in the direction sought with a large enough effect in the signal ratio, with a control signal flat, not every such curve was filed as active; the % refers to the signal ratio; further: on the % scale 0 is the no-effect control and ±100 the full control effect); conditions: AR-UAS-bla HEK293, beta-lactamase ratio, antagonist mode, 16 h; series mostly up to 76.8 µM
Summary of the method: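 Antagonist-mode qHTS: inhibition of R1881 (10 nM)-driven beta-lactamase expression in GripTite HEK 293 cells is measured after 16 h; values are Hill-derived IC50s normalized between R1881 and DMSO wells.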

[20] = qHTS Assay for Lipid Storage Modulators (AID 1519; calls by dose curve); conditions: Drosophila S3 cells, BODIPY lipid droplet/cell ratio, laser cytometry, cells loaded with oleic acid
Summary of the method: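 Cells seeded at 5,000 per well were treated with compounds over a concentration series and loaded with oleic acid (400 uM, as added). Lipid droplet fluorescence (488 nm excitation, 500-530 nm channel) was read by laser-scanning cytometry and normalized to 20 uM Triacsin C.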

CC(C)C[C@H](NC(=O)[C@@H]1O[C@H]1C(=O)O)C(=O)NCCCCN=C(N)N
inactive: outcome [1] | outcome [2]

CCOC(=O)C(CCc1ccccc1)NC(C)C(=O)N1Cc2ccccc2CC1C(=O)O (configuration not stated)
inactive: outcome [3] | outcome [4]

C[C@]1(C2CCCC2)Cc2cc(OCC(=O)O)c(Cl)c(Cl)c2C1=O
inactive: outcome [1] | outcome [2]

C=C1C[C@]23C[C@@]1(O)CC[C@H]2[C@@]12C=C[C@H](O)[C@@](C)(C(=O)O1)[C@H]2[C@@H]3C(=O)O
8.68%: max response [11]
inactive: outcome [5] | outcome [6] | outcome [7] | outcome [8] | activation [9] -5.06% | outcome [10] | outcome [12] | outcome [13] | outcome [14] | outcome [15]

COc1ccc(CCC(=O)c2c(O)cc(O[C@@H]3O[C@H](CO)[C@@H](O)[C@H](O)[C@H]3O[C@@H]3O[C@@H](C)[C@H](O)[C@@H](O)[C@H]3O)cc2O)cc1O
inactive: outcome [5] | outcome [6] | outcome [7] | outcome [16] | outcome [17] | activation [18] 12.1% | outcome [19] | activation [9] -0.542% | outcome [10] | outcome [13] | outcome [15]

O=C(/C=C/C=C/c1ccc2c(c1)OCO2)N1CCCCC1
-63.1%: max response [11]
inactive: outcome [4] | outcome [16] | outcome [17] | outcome [12] | outcome [15]

CCc1cccc2c3c([nH]c12)[C@@](CC)(CC(=O)O)OCC3
8.85%: max response ([20]; measured here: cell count channel max response)
inactive: activity change, negative = inhibition ([20]; at 25.7 µM (top of the series)) -1.67%
4.97%: max response ([20]; measured here: lipid channel max response)
